Screening data from PubChem BioAssay.
ALDH1A1 block: blocks purified human ALDH1A1 activity. Purified ALDH1A1, NADH fluorescence, propionaldehyde substrate. Potency, µM (top dose mostly 75.3 µM), actives largely listed as inhibitors. P00352. AID 1030. 220,000 compounds, 7.3% hits; active = well fitted inhibition curve with a large enough effect, not every such curve was filed as active; inconclusive = small, poorly fitted or top-dose-only effect, or another doubt; inactive = no such curve, though single readings can be large or run the other way
HPGD inh: blocks human HPGD enzyme activity | purified HPGD, NADH fluorescence kinetic, PGE2 substrate | Potency, µM, most hits filed as inhibitors | 150,000 compounds, 4.3% hits | AID 894; active = well fitted inhibition curve with a large enough effect, not every such curve was filed as active; inconclusive = small, poorly fitted or top-dose-only effect, or another doubt; inactive = no such curve, though single readings can be large or run the other way
Target sequence (P15428 whole entry, looked up): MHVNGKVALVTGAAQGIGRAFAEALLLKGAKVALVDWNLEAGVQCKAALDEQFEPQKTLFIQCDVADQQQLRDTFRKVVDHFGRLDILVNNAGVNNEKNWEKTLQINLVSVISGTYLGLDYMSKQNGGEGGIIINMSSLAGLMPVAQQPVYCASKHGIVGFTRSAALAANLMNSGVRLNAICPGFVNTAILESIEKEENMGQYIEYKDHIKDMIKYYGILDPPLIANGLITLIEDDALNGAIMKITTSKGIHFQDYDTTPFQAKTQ
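20 nM HPGD preincubated 15 min at room temperature with compound in 50 mM Tris-HCl pH 8, 0.01% Tween 20. Started with 1 mM NAD+ and 30 uM prostaglandin E2; NADH fluorescence (360/450 nm) read 5 times over 30-s intervals, last minus first.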
IMPase Li inh: membrane-permeable IMPase blocker, potentiated with lithium; 210,000 compounds, 0.35% hits; CHO-M1 cells, IP1 TR-FRET (IP-One), carbachol + lithium; Potency, µM (top dose mostly 59.4 µM), usual class: inhibitors; AID 1457;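 note: IP1 builds up when IMPase is blocked and the TR-FRET signal falls; nearly all actives have a fitted effect of over 50% in size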
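CHO cells stably expressing M1 receptor (2000/well) were cultured 16–30 h, then exposed to compounds with a small lithium addition for 30 min at 37C. IP1 was measured by TR-FRET competition; AC50 from Hill fits.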
IMPase cell inh: cell-permeable inhibitors of inositol monophosphatase (IMPase) | inhibition (IP1 accumulation), % at 46.1 µM | CHO-M1 cells, IP1 accumulation, HTRF TR-FRET ratio | P97697 | 120,000 tested, under 10 active; active = well fitted curve in the direction sought with a large enough effect in the signal ratio, not every such curve was filed as active; inconclusive = small, poorly fitted or top-dose-only effect, or a change in a side signal; inactive = no such curve, though single readings can be large or run the other way; the % refers to the signal ratio;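 note: cells stimulated with carbachol in lithium chloride buffer; higher means more IMPase inhibition seen as more IP1 and lower FRET ratio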
Target sequence (P97697 whole entry, looked up): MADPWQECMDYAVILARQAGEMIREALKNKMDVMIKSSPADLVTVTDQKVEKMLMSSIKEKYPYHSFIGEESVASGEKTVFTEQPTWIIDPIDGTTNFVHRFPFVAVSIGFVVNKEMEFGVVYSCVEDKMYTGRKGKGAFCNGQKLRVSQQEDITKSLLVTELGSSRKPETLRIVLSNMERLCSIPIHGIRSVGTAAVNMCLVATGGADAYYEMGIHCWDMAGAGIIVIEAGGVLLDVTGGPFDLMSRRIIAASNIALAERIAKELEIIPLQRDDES
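Measured: the HTRF emission ratio (665/620 nm) plus the 620 nm donor channel, each fitted to the Hill equation to give AC50. Cells were CHO-M1 given compounds up to 46 uM and a 30 min carbachol stimulation at 37C.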
HttQ103 aggreg: inhibitors of mutant huntingtin aggregate formation in PC12 cells | AID 1688 | Potency, µM (titrated, usually from 46.1 µM), actives largely listed as inhibitors | PC12 HttQ103-GFP aggregates, Acumen cytometry, 40 h | 220,000 compounds, 1.1% hits; note: nearly all actives have a fitted effect of over 60% in size
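Ecdysone-promoter PC12 model expressing HTT exon 1 Q103 fused to GFP, induced by tebufenozide at 100 nM final. Compounds titrated; aggregates sized 1–25 µm scored on a 488 nm laser cytometer.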
HTT cytoprotect: Huntington cell model cytoprotection by ATP luminescence | PC12 HTT-Q103 induced, cytoprotection, ATP luminescence, 40 h | Potency, µM (highest dose often 56.4 µM), most hits filed as activators | 230,000 compounds, 0.14% hits; note: nearly all actives have a fitted effect of over 45% in size
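Readout: ATPlite luminescence (ATP level). Model: stable PC12, inducible Htt exon1 Q103-GFP. Inducer: tebufenozide, 100 nM final. Compounds: dose series. No G418 in medium.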
Of the large screens only hits and unclear results are named; the others gave an inactive call; ! = a repeat was not active. Hits are enriched below; roughly 9.4% of the tested compounds scored in any of these assays. Unless noted, calls come from the whole dose curve; as a rule, active = well fitted curve in the direction sought with a large enough effect; inconclusive = small, poorly fitted or top-dose-only effect, or another doubt; inactive = no such curve, though single readings can be large; an effect the other way counts as inactive or inconclusive.

O=C1[C@@H]2[C@H]3[C@H](O)[C@H](O)C/C(=N/OC[C@@H](O)COCc4ccco4)[C@@H]3CC[C@H]2C(=O)N1c1ccc(F)cc1F	none (no result: HPGD inh, IMPase Li inh, IMPase cell inh, HttQ103 aggreg)
O=C(/C=C/c1cccc([N+](=O)[O-])c1)c1ccccc1	none (no result: IMPase cell inh, HttQ103 aggreg)
CCn1c(NCc2ccco2)nc2c1c(=O)n(C)c(=O)n2C	none
CCC(C(=O)OC)n1cnc2c(nnn2-c2cccc(Cl)c2)c1=O (configuration not stated)	HPGD inh 20µM, HttQ103 aggreg inconclusive
CC1(C)Cc2ccccc2-c2nnc(-c3ccccc3)n21	none
CCC1=NN(C(=O)C(=O)Nc2ccc(OC)cc2)C(O)(C(F)(F)F)C1 (configuration not stated)	ALDH1A1 block inconclusive
COC(=O)C1=C(C)N(Cc2ccccc2)[C@]23O[C@](C(=O)OC)(C(=O)N2C1c1ccccc1)C1C(=O)N(C)C(=O)C13 (some centres not stated)	none (no result: HPGD inh, IMPase Li inh, IMPase cell inh, HttQ103 aggreg)
NC(N)=N[C@H](CC(=O)O)c1ccccc1	none (no result: IMPase cell inh, HttQ103 aggreg)
COc1ccc(Cc2nn3c(Cn4nnc5ccccc54)nnc3s2)cc1	ALDH1A1 block 11µM, HPGD inh 22µM
COC(=O)CC1C(=O)NCCN1C(=S)NC(=O)c1sc2ccccc2c1Cl (configuration not stated)	ALDH1A1 block 13µM (no result: HPGD inh, IMPase cell inh, HttQ103 aggreg)
COc1ccc(C2NC(=S)N(c3ccccc3)C(C)=C2C(=O)Nc2ccccc2)cc1 (configuration not stated)	ALDH1A1 block 2µM
O=C(CSc1nnnn1C1CCCCC1)Nc1ccccc1F	ALDH1A1 block 4µM (no result: HPGD inh, IMPase cell inh, HttQ103 aggreg, HTT cytoprotect)
COC(=O)CSC1=C(C#N)C(=O)NC(c2ccccc2)S1 (configuration not stated)	ALDH1A1 block 24µM
O=C1C=C(Nc2nc(C(=O)O)cc(=O)[nH]2)c2ccccc2C1=O	none (no result: IMPase cell inh, HttQ103 aggreg)
Cn1c(=O)c2c(nc(-n3ccnc3)n2C)n(C)c1=O	none
Cc1cc(=O)oc(C)c1C(=O)NCc1ccccc1	none
Cc1ccc(S(=O)(=O)N2CCN(C(=O)CN3CCc4ccccc4C3)CC2)cc1	ALDH1A1 block 14.1µM
CCCNC(=O)c1cc(-c2ccc(OC)cc2)n(CCCOC)c1C	ALDH1A1 block inconclusive, HPGD inh 8.9µM
CCOC(=O)c1c(NC(=O)CCC(=O)N2CCOCC2)sc2c1CC(C)(C)OC2	ALDH1A1 block inconclusive
Nc1nc(-c2cccc(NS(=O)(=O)c3ccccc3)c2)cs1	ALDH1A1 block 7.94µM, HPGD inh 11.2µM, HttQ103 aggreg inconclusive
CCCCN(CCCNC(=O)c1c(C)cc(=O)oc1C)c1ccccc1	ALDH1A1 block 22µM
CO[C@H]1COC(=O)[C@H](C)NC(=O)C/C=C\[C@@H](C)[C@H](OC)COC(=O)[C@@H](OCc2ccccc2)/C=C\[C@@H]1C	none (no result: HPGD inh, IMPase Li inh, IMPase cell inh, HttQ103 aggreg)
CC[C@H]1CC[C@H]2[C@@H]3CC=C4C[C@H](OC(C)=O)[C@@H](N)C[C@@]4(C)[C@H]3CC[C@@]12C	none (no result: IMPase cell inh, HttQ103 aggreg)
CN1CCN(C2=C(Cl)C(=O)N(c3ccc(Cl)c(Cl)c3)C2=O)CC1	ALDH1A1 block 25µM
COCC(=O)N1CCC2(CCCN(Cc3ccccc3)C2)CC1	none (no result: IMPase cell inh, HttQ103 aggreg)
CCC(=O)N(CC(=O)Nc1sc(C)c(C)c1C(N)=O)C1CCCC1	ALDH1A1 block 8.91µM (no result: HPGD inh, IMPase cell inh)
COC(=O)c1c(-c2ccc(C)cc2)csc1NC(=O)c1c(-c2ccccc2)noc1C	ALDH1A1 block inconclusive, HPGD inh inconclusive
O=C(O)CNc1nc(-c2ccccc2)c2cc([N+](=O)[O-])ccc2n1	ALDH1A1 block 18µM
CC12CC[C@@H]3c4ccc(OS(=O)(=O)O)cc4CC[C@H]3C1CCC2=O (some centres not stated)	none (no result: HttQ103 aggreg)
CC(C(=O)O)C1CCC2C3CC=C4CC(O)CC[C@@]4(C)C3CC[C@]12C (some centres not stated)	none (no result: IMPase cell inh, HttQ103 aggreg, HTT cytoprotect)
CCN(CC)S(=O)(=O)c1ccc(N2CCOCC2)c(NC(=O)c2cc(-c3ccccn3)nc3ccccc23)c1	ALDH1A1 block 3.5µM (no result: HPGD inh, IMPase cell inh, HTT cytoprotect)
Cc1cccc(NC(=O)c2ccc(-c3ccccc3[N+](=O)[O-])o2)c1	ALDH1A1 block 2.2µM (no result: HPGD inh, IMPase cell inh)
Cc1nc(SCC(=O)OCc2ccccc2)c(C#N)c(-c2ccccc2)c1C(=O)Nc1ccccc1	ALDH1A1 block 20µM
COc1cc(OC)c(C2C(C#N)=C(N)Oc3cc(C)n(CCCN4CCOCC4)c(=O)c32)cc1OC (configuration not stated)	ALDH1A1 block inconclusive
CCOC(=O)c1cc(-c2ccc(C)cc2)n(CCC(=O)NCCCOC)c1C	none
COCC(C)Nc1nc(C)c(C(C)=O)s1 (configuration not stated)	none (no result: HPGD inh, IMPase cell inh)
